From the supplement of paper PMC6555819

Experiments:
Assay in all cases: PBM binding z-score (relative to random genomic background probes); higher = stronger binding; sequences stand for … in GC…GCGATTGACAGCGTAGAATGAAGG
[1] = tested on: FXR:RXRa (NR concentration 270 nM, RXRa partner concentration 90 nM)
Procedure, shortened: (§1)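 Probes were double-stranded and carried 34-nt variable regions with direct-repeat seeds, single-nucleotide variants, half-site ablations and random human genomic background sequences, printed on custom Agilent 4×180K protein-binding microarrays. Arrays were incubated 1 h with ligand-free nuclear receptor dimers in PBS pH 7.4, 2% milk, 0.02% Triton X-100, 1 mM DTT, 0.2 mg/mL BSA and 0.4 mg/ml salmon testes DNA. Antibodies against each partner (one per run) detected binding, and scanned fluorescence was regression-normalized. Binding z-scores use the random background probes as reference.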

[2] = tested on: LXRa:RXRa (NR concentration 270 nM, RXRa partner concentration 90 nM)
Procedure, shortened: as §1

[3] = tested on: LXRa homodimer (NR concentration 270 nM)
Procedure, shortened: as §1

[4] = tested on: LXRb:RXRa (NR concentration 270 nM, RXRa partner concentration 90 nM)
Procedure, shortened: as §1

[5] = tested on: LXRb homodimer (NR concentration 270 nM)
Procedure, shortened: as §1

[6] = tested on: PPARa:RXRa (NR concentration 270 nM, RXRa partner concentration 90 nM)
Procedure, shortened: as §1

[7] = tested on: PPARg:RXRa (NR concentration 180 nM, RXRa partner concentration 90 nM)
Procedure, shortened: as §1

[8] = tested on: PPARg:RXRa 270nM:90nM, anti-RXR (NR concentration 270 nM, RXRa partner concentration 90 nM)
Procedure, shortened: as §1

[9] = tested on: PPARg:RXRa 30nM:10nM, anti-RXR (NR concentration 30 nM, RXRa partner concentration 10 nM)
Procedure, shortened: as §1

[10] = tested on: PPARg:RXRa 90nM:30nM, anti-RXR (NR concentration 90 nM, RXRa partner concentration 30 nM)
Procedure, shortened: as §1

[11] = tested on: PPARg:RXRa DBDmut IVT, anti-RXR (DBD mutation: RXRa K156A/R161A, NR concentration 270 nM, RXRa partner concentration 90 nM)
Procedure, shortened: as §1

[12] = tested on: PPARg:RXRa IVT, anti-PPARg (NR concentration 270 nM, RXRa partner concentration 90 nM)
Procedure, shortened: as §1

[13] = tested on: PPARg DBDmut:RXRa IVT, anti-PPARg (DBD mutation: PPARg1 K132A/R137A, NR concentration 270 nM, RXRa partner concentration 90 nM)
Procedure, shortened: as §1

[14] = tested on: PPARg DBDmut IVT, anti-PPARg (DBD mutation: PPARg1 K132A/R137A, NR concentration 270 nM)
Procedure, shortened: as §1

[15] = tested on: PPARg homodimer (NR concentration 180 nM)
Procedure, shortened: as §1

[16] = tested on: PXR:RXRa (NR concentration 270 nM, RXRa partner concentration 90 nM)
Procedure, shortened: as §1

[17] = tested on: PXR homodimer (NR concentration 270 nM)
Procedure, shortened: as §1

[18] = tested on: RARa:RXR (NR concentration 270 nM, RXRa partner concentration 90 nM)
Procedure, shortened: as §1

[19] = tested on: RARa homodimer (NR concentration 270 nM)
Procedure, shortened: as §1

[20] = tested on: RARb:RXRa (NR concentration 270 nM, RXRa partner concentration 90 nM)
Procedure, shortened: as §1

Row | Sequence | PBM binding z-score [1] | PBM binding z-score [2] | PBM binding z-score [3] | PBM binding z-score [4] | PBM binding z-score [5] | PBM binding z-score [6] | PBM binding z-score [7] | PBM binding z-score [8] | PBM binding z-score [9] | PBM binding z-score [10] | PBM binding z-score [11] | PBM binding z-score [12] | PBM binding z-score [13] | PBM binding z-score [14] | PBM binding z-score [15] | PBM binding z-score [16] | PBM binding z-score [17] | PBM binding z-score [18] | PBM binding z-score [19] | PBM binding z-score [20]
1 | TCTAGCAGGCAAGAGGGTCACTCAAGAGGTACGG | 0.555 | 0.86 | -0.678 | 1.18 | -1.24 | 2.25 | 1.01 | 1.76 | 1.7 | 1.82 | 0.584 | 0.0219 | -0.412 | -0.872 | 0.722 | 1.62 | -0.663 | 2.3 | -0.406 | 1.92
2 | ATCGAAAGGTCGACGAGGTGAGTTTACACCGTTT | 4.66 | 3.45 | 0.17 | 2.95 | 0.407 | 4.71 | 2.73 | 3.1 | 0.726 | 2.05 | 0.636 | 2 | 1.01 | 0.288 | 1.24 | 3.35 | 0.675 | 3.27 | 0.024 | 3.9
3 | CCTACTGGGCCAAGGTGATTGATCAGTCAAAGCA | -0.711 | -0.732 | -0.784 | -0.722 | -1.14 | 0.274 | 1.29 | 2.08 | 0.0836 | 1.45 | 3.98 | 3.6 | -0.461 | -1.01 | -0.0957 | -0.771 | -0.714 | -0.606 | -1.01 | 0.182
4 | CCTAGCAGGCCAATCTGGGTCACTCGAGGCTTGA | -0.0192 | 1.35 | -0.447 | 0.667 | -1 | 2.98 | 1.69 | 1.96 | 0.0407 | 1.13 | 4.16 | 4.75 | -0.336 | 0.34 | 1.39 | 1.1 | -0.592 | 1.85 | -0.324 | 1.56
5 | CCGCCTGGGGCATAAGGTTACCATAAGCCAGCCC | 0.396 | 2.13 | -0.0987 | 0.843 | -1.3 | 1.3 | 0.507 | 0.996 | -0.661 | 0.461 | -0.446 | -0.147 | -2.09 | -2.48 | 0.35 | 0.37 | -0.511 | 1.52 | -0.89 | 1.68
6 | CCTACTGGGCCATGCAGAGGTCATTGATCATATG | 2.63 | 3.58 | 4.68 | 3.51 | -0.363 | 3.84 | 2.51 | 3.33 | 1.11 | 2.41 | 3.41 | 4.39 | 0.533 | 0.384 | 2.69 | 5 | 1.62 | 4.75 | 0.229 | 3.05
7 | ACTCGGCGGACAAAGGTCAGAGCTACGCCAGTGA | 3.34 | 3.79 | 1.32 | 2.86 | -0.304 | 4.34 | 4.89 | 5.97 | 3.53 | 5.74 | 0.148 | 2.33 | -0.012 | -0.434 | 1.79 | 3.41 | 0.0332 | 4.18 | 0.924 | 4.22
8 | ACTAGCAGGCCAAGGGTCACTGAAGATTAGTCCG | 3.07 | 2.89 | 0.0691 | 2.66 | -0.585 | 4.73 | 8.44 | 7.62 | 6.5 | 8.43 | 1.21 | 4.08 | 0.528 | 0.377 | 5.87 | 3.39 | -0.283 | 4.86 | 0.818 | 3.76
9 | ACATGTAGGTTAAGGGTCATTCAGGTTGGTTCGC | 5.47 | 4.89 | 3.12 | 4.5 | 1.95 | 6.02 | 11.1 | 9.37 | 8.78 | 11 | 6.63 | 7.34 | 4.14 | 3.37 | 4.52 | 5.46 | 2.78 | 5.86 | 2.44 | 3.53
10 | TCTAGTTGGTCAAAGGTCGCACACTCGAAATGCG | 2.96 | 2.82 | 0.642 | 2.92 | 0.553 | 5.33 | 10.3 | 9.2 | 10.5 | 10.8 | 3.09 | 5.25 | 1.76 | 1.51 | 4.25 | 3.78 | 0.71 | 5.01 | 1.36 | 3.29
11 | TCTCGGAGGACAAGAAGGTCAGAGCTTTCCAGAG | 1.04 | 1.14 | 0.138 | 0.982 | -0.842 | 1.9 | 0.179 | 1.35 | 2.52 | 1.71 | 1.27 | 0.839 | -0.347 | -1 | 0.686 | 1.71 | 1.64 | 1.69 | 0.0458 | 3.07
12 | CAAACTCGGTCACCGGAAGGTCAAAGTCCGCATG | 4.53 | 5.04 | 4.93 | 3.86 | 1.28 | 4.39 | 3.62 | 4.26 | 1.23 | 3.26 | 4.82 | 5.21 | 0.644 | 0.562 | 4.4 | 4.75 | 1.84 | 5.66 | 1.31 | 4.61
13 | GCGACTGGGGCATCAGAAGGTTACCATAACTTAA | -0.0561 | 0.0873 | -0.311 | 1.22 | -0.607 | 1.65 | 1.43 | 1.22 | -0.0101 | 0.461 | 3.59 | 3.39 | 0.195 | -0.175 | 0.756 | 0.582 | -0.271 | 0.988 | -0.432 | 1.2
14 | AGAATGAGGTTAAGATCTGGGAAACAGAATACAT | 1.95 | 1.82 | -0.135 | 1.51 | -0.0689 | 3.64 | 2.13 | 2.39 | 0.969 | 1.84 | 2.76 | 3 | 1.23 | 0.832 | 0.543 | 1.03 | 0.115 | 1.69 | 0.301 | 1.9
15 | CGTCCAAGGTCAAAGGTCAGTGAGGAGATGACGG | 8.06 | 7.01 | 4.05 | 6.21 | 1.86 | 7.08 | 10.8 | 8.98 | 8.09 | 9.57 | 4.27 | 5.57 | 0.435 | -0.522 | 6.24 | 7.08 | 2.54 | 8.87 | 5.49 | 5.85
